Key:
Conditions in all cases: concentration: 1 μM,replicates: in singlicate; n = 1
CSNK1G1 = test system: CSNK1G1
CSNK1G2 = test system: CSNK1G2
CSNK1G3 = test system: CSNK1G3
CSNK2A1 = test system: CSNK2A1
CSNK2A2 = test system: CSNK2A2
CTK = test system: T1, CTK
T1 construct: gene MATK

DAPK1 = test system: DAPK1
DAPK2 = test system: DAPK2
DAPK3 = test system: DAPK3
DCAMKL1 = test system: T2, DCAMKL1
T2 construct: gene DCLK1

DCAMKL2 = test system: T3, DCAMKL2
T3 construct: gene DCLK2

DCAMKL3 = test system: T4, DCAMKL3
T4 construct: gene DCLK3

DDR2 = test system: DDR2
DLK = test system: T5, DLK
T5 construct: gene MAP3K12

DMPK2 = test system: T6, DMPK2
T6 construct: gene CDC42BPG

DMPK = test system: DMPK
DRAK1 = test system: T7, DRAK1
T7 construct: gene STK17A

DRAK2 = test system: T8, DRAK2
T8 construct: gene STK17B

DYRK1A = test system: DYRK1A
DDR1 = test system: DDR1
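Also: KINOMEscan kinase panel screen.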

SMILES	%Inh (CSNK1G1)	%Inh (CSNK1G2)	%Inh (CSNK1G3)	%Inh (CSNK2A1)	%Inh (CSNK2A2)	%Inh (CTK)	%Inh (DAPK1)	%Inh (DAPK2)	%Inh (DAPK3)	%Inh (DCAMKL1)	%Inh (DCAMKL2)	%Inh (DCAMKL3)	%Inh (DDR2)	%Inh (DLK)	%Inh (DMPK2)	%Inh (DMPK)	%Inh (DRAK1)	%Inh (DRAK2)	%Inh (DYRK1A)	%Inh (DDR1)
O=C(NCCNc1ccnc(NCc2ccc(F)cc2)n1)c1cc2ccccc2s1 [GSK1379944]	32%	98.8%	9%	0%	66%	0%	0%	0%	81%	1%	0%	4%	0%	0%	0%	0%	0%	0%	30%	–
CCN(CC)CCOc1ccc(Nc2ncc3cc(-c4c(Cl)cccc4Cl)c(=O)n(C)c3n2)cc1 [SB-601273]	38%	0%	12%	6%	9%	27%	12%	0%	10%	24%	41%	0%	100%	96.4%	95.4%	24%	43%	21%	0%	100%
Cc1ccc2c(-c3ccncc3)c(-c3ccc(F)cc3)nn2c1.Cl [GW461484]	30%	27%	27%	0%	0%	0%	0%	7%	5%	0%	0%	0%	80%	29%	77%	11%	0%	0%	0%	76%
Cc1n[nH]c2ccc(-c3cc(OC[C@@H](N)Cc4ccccc4)cnc3-c3ccoc3)cc12.O=C(O)C(F)(F)F.O=C(O)C(F)(F)F [GSK507358]	71%	90.6%	91.7%	10%	8%	0%	0%	0%	13%	0%	0%	0%	0%	15%	50%	92.8%	0%	0%	29%	0%
CC(C)N1C(=O)Cc2cc(Nc3ncc(C(F)(F)F)c(NCc4cccc(S(C)(=O)=O)c4)n3)ccc21	0%	19%	0%	55%	82%	64%	22%	20%	20%	30%	0%	34%	0%	0%	0%	0%	74%	82%	2%	–
Cl.Cl.NC[C@H](CC1CCCCC1)NC(=O)c1cc(Br)c(-c2ccnc3[nH]ccc23)s1 [GSK1581427]	6%	26%	40%	55%	0%	0%	71%	12%	19%	16%	14%	0%	0%	0%	98.3%	91.7%	14%	0%	55%	0%
Cc1ccc(-n2nc(C(C)(C)C)cc2NC(=O)Nc2ccc(OCCN3CCOCC3)c3ccccc23)cc1 [GW839464]	1%	0%	19%	0%	4%	0%	4%	1%	20%	21%	0%	34%	–	7%	40%	4%	0%	11%	0%	–

Reference: publication PMC5540273 (PLoS ONE, 2017)
